According to the supplement of paper PMC6953052:
Structures can show the parent of a compound that is named as a salt. In all, about 1,700 compounds were measured (“fraction of GFP-LC3-positive cells (≥5 vesicles/cell)”: median about 0.43, highest 2% from about 0.81 on). The sample as a whole holds a higher share of the highest values than the screen did.

The compounds below were run on CbCln3 Δex7/8/Δex7/8 GFP-LC3 cerebellar neuronal cells (assay: fraction of GFP-LC3-positive cells (≥5 vesicles/cell); higher = more autophagosome accumulation).
Procedure, shortened: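 In 384-well plates at 2 × 10^3 cells per well, GFP-LC3-expressing wild-type or mutant CbCln3 cerebellar cells took ~50 nL of compound in DMSO by pin transfer, in duplicate, for 24 h at 33 °C. Staining with Hoechst 33342 and LysoTracker Red over the final 30 min preceded fixation in 3.2% PFA and imaging of three fields per well at 10×. CellProfiler then counted GFP-LC3 vesicles in each cell, and out-of-focus images were dropped before the fraction of cells with 5 or more vesicles was averaged over duplicates.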

| SMILES | fraction of GFP-LC3-positive cells |
| --- | --- |
| C=C(C)[C@H]1O[C@H]2CC[C@@]3(C)[C@@](O)(CC[C@H]4[C@@H]5OC(C)(C)[C@H]6C[C@@H]7C(=C)Cc8c(Cl)cc9[nH]c(c5c9c8[C@@]76O)[C@@]43C)[C@]23O[C@@H]3[C@H]1O | 0.866 |
| CC[C@H]1CN2CCc3cc(OC)c(OC)cc3[C@@H]2C[C@@H]1C[C@H]1NCCc2cc(OC)c(OC)cc21.Cl.Cl [Emetine dihydrochloride] | 0.546 |
| Br.C[C@@H]1NCCc2cc(O)c(O)cc21 [Salsolinol hydrobromide] | 0.504 |
| C/C=C(/C)C(=O)O[C@H]1C(C)=C2[C@H]([C@@H]1OC(=O)CCCCCCC)[C@@](C)(OC(C)=O)C[C@H](OC(=O)CCC)[C@@]1(O)[C@H]2OC(=O)[C@@]1(C)O | 0.847 |
| N=C(N)NOCC[C@H](N)C(=O)O.O.O=S(=O)(O)O [Canavanine sulfate monohydrate (L,+)] | 0.416 |
| CCCC(C)(COC(N)=O)COC(=O)NC(C)C (stereo not given) [Carisoprodol] | 0.466 |
| C[N+](C)(C)CCCCCCCCCC[N+](C)(C)C.[Br-].[Br-] [Decamethonium bromide] | 0.418 |
| C/C1=C/C(=O)O[C@@H]2C[C@@H](CC[C@H](C)/C=C\CC1)O[C@@](O)([C@@H]1CSC(=O)N1)C2 [Latrunculin B] | 0.84 |
| C[C@@]12N[C@@H](Cc3ccccc31)c1ccccc12.O=C(O)/C=C\C(=O)O [(-)-MK 801 hydrogen maleate] | 0.432 |
| CC(=O)c1c(O)c(C)c(O)c(Cc2c(O)c3c(c(C(=O)/C=C/c4ccccc4)c2O)OC(C)(C)C=C3)c1O [Rottlerin] | 0.553 |
| CC(=O)c1c(O)c(C)c(O)c(Cc2c(O)c3c(c(C(=O)/C=C/c4ccccc4)c2O)OC(C)(C)C=C3)c1O | 0.551 |
| CC(=O)O[C@H]1CC[C@@]2(C)C(=CC[C@@H]3[C@@H]2CC[C@]2(C)C(=O)CC[C@@H]32)C1 [Dehydroisoandosterone 3-acetate] | 0.384 |
| CN1C(CC(O)c2ccccc2)CCCC1CC(O)c1ccccc1.Cl (stereo not given) [Lobelanidine hydrochloride] | 0.433 |
| COc1cc2c(cc1O)[C@@H]1Cc3ccc(OC)c(O)c3CN1CC2 [Scoulerine] | 0.821 |
| COc1ccc2c(c1O)-c1c(OC)c(OC)cc3c1[C@H](C2)N(C)CC3 [Isocorydine (+)] | 0.379 |
| COc1ccc2c(c1OC)CN1CCc3cc4c(cc3C1C2)OCO4 (stereo not given) [(d,l)-Tetrahydroberberine] | 0.303 |
| C[C@H]1O[C@@H](OC2CC[C@]3(C=O)[C@H]4CC[C@]5(C)[C@@H](C6=CC(=O)OC6)CC[C@]5(O)[C@@H]4CC[C@]3(O)C2)C[C@H](O)[C@@H]1O (stereo not given in full) [Helveticoside] | 0.378 |
| N#CC(C#N)=Cc1ccc(O)cc1 [Tyrphostin-8] | 0.461 |
| CCN1C[C@@]2(COC)C3[C@@H](OC)[C@H]4[C@@H]1[C@@]3(C1C[C@@]3(O)[C@H](OC(=O)c5ccccc5)C1[C@]4(OC(C)=O)[C@@H](O)[C@H]3OC)[C@@H](OC)C[C@H]2O (stereo not given in full) [Aconitine] | 0.413 |
| Cc1nccc2c1[nH]c1ccccc12.Cl [Harmane hydrochloride] | 0.55 |

| SMILES | fraction of GFP-LC3-positive cells |
| --- | --- |
| Cc1c2ccncc2c(C)c2c1[nH]c1ccccc12 [Ellipticine] | 0.954 |
| O=C(CCCN1CCC(n2c(=O)[nH]c3ccccc32)CC1)c1ccc(F)cc1 [Benperidol] | 0.358 |
| COc1cc2c(c(OC)c1OC)-c1ccc(OC)c(=O)cc1[C@@H](NC(C)=O)CC2 [Colchicine] | 0.906 |
| COC1=C[C@@H]2C3=C([C@@H]2C1=O)[C@@H](NC(C)=O)CCc1cc(OC)c(OC)c(OC)c13 [Lumicolchicine gamma] | 0.401 |
| COc1cc2c(c(OC)c1OC)-c1ccc(O)c(=O)cc1[C@@H](N)CC2 [Trimethylcolchicinic acid] | 0.415 |
| CC[C@@H]1/C=C/C=C/C[C@H](C)[C@@H](O)[C@](C)(O)C(=O)[C@H](C)[C@@H](O)[C@H](C)C(=O)[C@H](C)[C@@H](O)[C@H](C)/C=C/C(=O)O[C@H]2[C@@H](C)[C@@H](CC1)O[C@@]1(CC[C@@H](C)[C@@H](C[C@H](C)O)O1)[C@@H]2C [oligomycin A] | 0.578 |
| CC1=C2C[C@H]3[C@@H](CC=C4C[C@@H](O)CC[C@@]43C)[C@@H]2CC[C@]12O[C@@H]1C[C@H](C)CN[C@H]1[C@H]2C [cyclopamine] | 0.448 |
| CCCCC/C=C\C/C=C\C/C=C\C/C=C\CCCC(=O)NCc1ccc(O)c(OC)c1 [Arvanil] | 0.848 |
| CCCCC/C=C\C/C=C\C/C=C\C/C=C\CCCC(=O)NCC(=O)O [N-Arachidonoylglycine] | 0.376 |
| CCCCC/C=C\C/C=C\C/C=C\C/C=C\CCCC(=O)NCC(=O)O | 0.263 |
| CCCCC/C=C\C/C=C\C/C=C\C/C=C\CCCC(=O)NCCc1ccc(O)c(O)c1 [Arachidonoyl dopamine] | 0.658 |
| CC(C)NCC(O)c1ccc(N)c(C#N)c1 (stereo not given) | 0.462 |
| COc1cc([C@@H]2c3cc4c(cc3[C@H](O)[C@H]3COC(=O)[C@H]23)OCO4)cc(OC)c1OC [Podophyllotoxin] | 0.884 |
| COc1ccc2c(c1OC)C(=O)O[C@@H]2[C@H]1c2cc3c(cc2CCN1C)OCO3.Cl [Hydrastine hydrochloride] | 0.423 |
| Cl.Cl.Fc1ccc(C(OCCN2CCN(CCCc3ccccc3)CC2)c2ccc(F)cc2)cc1 | 0.168 |
| CO/C1=C\C(C)=C\[C@@H](C)[C@@H](O)[C@@H](C)C/C(C)=C/C=C/[C@H](OC)[C@@H]([C@@H](C)[C@@H](O)[C@H](C)[C@@]2(O)C[C@@H](O)[C@H](C)[C@@H](C(C)C)O2)OC1=O [bafilomycin A1] | 0.924 |
| O[C@H]1[C@H]2[C@H](O)CCCN2C[C@H]1O [swainsonine] | 0.371 |
| CN1CCC2=C[C@H](O)[C@H]3OC(=O)c4cc5c(cc4[C@H]3[C@@H]21)OCO5 [Hippeastrine hydrobromide] | 0.407 |
| CN1CCc2cc3c(cc2[C@H]1[C@@H]1OC(=O)c2c1ccc1c2OCO1)OCO3 [Bicuculline (+)] | 0.326 |
| CN1Cc2c(ccc3c2OCO3)[C@@H]2[C@H]1c1cc3c(cc1C[C@@H]2O)OCO3.O [Chelidonine (+)] | 0.93 |
